Source: PubChem BioAssay (University of Kansas High Throughput Screening Laboratory)
mHTT CaM bind: mutant huntingtin-calmodulin interaction inhibitors – biochemical, AlphaScreen, primary screen; P42858; AlphaScreen His-mHTT/GST-CaM binding, luminescence; inhibition, % at 15 µM; 190,000 tested, 3.6% active; AID 1671202, 2021;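 also: 0% = both proteins with DMSO and 100% = one protein alone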
Target sequence (P42858 whole entry, looked up, stated change not applied): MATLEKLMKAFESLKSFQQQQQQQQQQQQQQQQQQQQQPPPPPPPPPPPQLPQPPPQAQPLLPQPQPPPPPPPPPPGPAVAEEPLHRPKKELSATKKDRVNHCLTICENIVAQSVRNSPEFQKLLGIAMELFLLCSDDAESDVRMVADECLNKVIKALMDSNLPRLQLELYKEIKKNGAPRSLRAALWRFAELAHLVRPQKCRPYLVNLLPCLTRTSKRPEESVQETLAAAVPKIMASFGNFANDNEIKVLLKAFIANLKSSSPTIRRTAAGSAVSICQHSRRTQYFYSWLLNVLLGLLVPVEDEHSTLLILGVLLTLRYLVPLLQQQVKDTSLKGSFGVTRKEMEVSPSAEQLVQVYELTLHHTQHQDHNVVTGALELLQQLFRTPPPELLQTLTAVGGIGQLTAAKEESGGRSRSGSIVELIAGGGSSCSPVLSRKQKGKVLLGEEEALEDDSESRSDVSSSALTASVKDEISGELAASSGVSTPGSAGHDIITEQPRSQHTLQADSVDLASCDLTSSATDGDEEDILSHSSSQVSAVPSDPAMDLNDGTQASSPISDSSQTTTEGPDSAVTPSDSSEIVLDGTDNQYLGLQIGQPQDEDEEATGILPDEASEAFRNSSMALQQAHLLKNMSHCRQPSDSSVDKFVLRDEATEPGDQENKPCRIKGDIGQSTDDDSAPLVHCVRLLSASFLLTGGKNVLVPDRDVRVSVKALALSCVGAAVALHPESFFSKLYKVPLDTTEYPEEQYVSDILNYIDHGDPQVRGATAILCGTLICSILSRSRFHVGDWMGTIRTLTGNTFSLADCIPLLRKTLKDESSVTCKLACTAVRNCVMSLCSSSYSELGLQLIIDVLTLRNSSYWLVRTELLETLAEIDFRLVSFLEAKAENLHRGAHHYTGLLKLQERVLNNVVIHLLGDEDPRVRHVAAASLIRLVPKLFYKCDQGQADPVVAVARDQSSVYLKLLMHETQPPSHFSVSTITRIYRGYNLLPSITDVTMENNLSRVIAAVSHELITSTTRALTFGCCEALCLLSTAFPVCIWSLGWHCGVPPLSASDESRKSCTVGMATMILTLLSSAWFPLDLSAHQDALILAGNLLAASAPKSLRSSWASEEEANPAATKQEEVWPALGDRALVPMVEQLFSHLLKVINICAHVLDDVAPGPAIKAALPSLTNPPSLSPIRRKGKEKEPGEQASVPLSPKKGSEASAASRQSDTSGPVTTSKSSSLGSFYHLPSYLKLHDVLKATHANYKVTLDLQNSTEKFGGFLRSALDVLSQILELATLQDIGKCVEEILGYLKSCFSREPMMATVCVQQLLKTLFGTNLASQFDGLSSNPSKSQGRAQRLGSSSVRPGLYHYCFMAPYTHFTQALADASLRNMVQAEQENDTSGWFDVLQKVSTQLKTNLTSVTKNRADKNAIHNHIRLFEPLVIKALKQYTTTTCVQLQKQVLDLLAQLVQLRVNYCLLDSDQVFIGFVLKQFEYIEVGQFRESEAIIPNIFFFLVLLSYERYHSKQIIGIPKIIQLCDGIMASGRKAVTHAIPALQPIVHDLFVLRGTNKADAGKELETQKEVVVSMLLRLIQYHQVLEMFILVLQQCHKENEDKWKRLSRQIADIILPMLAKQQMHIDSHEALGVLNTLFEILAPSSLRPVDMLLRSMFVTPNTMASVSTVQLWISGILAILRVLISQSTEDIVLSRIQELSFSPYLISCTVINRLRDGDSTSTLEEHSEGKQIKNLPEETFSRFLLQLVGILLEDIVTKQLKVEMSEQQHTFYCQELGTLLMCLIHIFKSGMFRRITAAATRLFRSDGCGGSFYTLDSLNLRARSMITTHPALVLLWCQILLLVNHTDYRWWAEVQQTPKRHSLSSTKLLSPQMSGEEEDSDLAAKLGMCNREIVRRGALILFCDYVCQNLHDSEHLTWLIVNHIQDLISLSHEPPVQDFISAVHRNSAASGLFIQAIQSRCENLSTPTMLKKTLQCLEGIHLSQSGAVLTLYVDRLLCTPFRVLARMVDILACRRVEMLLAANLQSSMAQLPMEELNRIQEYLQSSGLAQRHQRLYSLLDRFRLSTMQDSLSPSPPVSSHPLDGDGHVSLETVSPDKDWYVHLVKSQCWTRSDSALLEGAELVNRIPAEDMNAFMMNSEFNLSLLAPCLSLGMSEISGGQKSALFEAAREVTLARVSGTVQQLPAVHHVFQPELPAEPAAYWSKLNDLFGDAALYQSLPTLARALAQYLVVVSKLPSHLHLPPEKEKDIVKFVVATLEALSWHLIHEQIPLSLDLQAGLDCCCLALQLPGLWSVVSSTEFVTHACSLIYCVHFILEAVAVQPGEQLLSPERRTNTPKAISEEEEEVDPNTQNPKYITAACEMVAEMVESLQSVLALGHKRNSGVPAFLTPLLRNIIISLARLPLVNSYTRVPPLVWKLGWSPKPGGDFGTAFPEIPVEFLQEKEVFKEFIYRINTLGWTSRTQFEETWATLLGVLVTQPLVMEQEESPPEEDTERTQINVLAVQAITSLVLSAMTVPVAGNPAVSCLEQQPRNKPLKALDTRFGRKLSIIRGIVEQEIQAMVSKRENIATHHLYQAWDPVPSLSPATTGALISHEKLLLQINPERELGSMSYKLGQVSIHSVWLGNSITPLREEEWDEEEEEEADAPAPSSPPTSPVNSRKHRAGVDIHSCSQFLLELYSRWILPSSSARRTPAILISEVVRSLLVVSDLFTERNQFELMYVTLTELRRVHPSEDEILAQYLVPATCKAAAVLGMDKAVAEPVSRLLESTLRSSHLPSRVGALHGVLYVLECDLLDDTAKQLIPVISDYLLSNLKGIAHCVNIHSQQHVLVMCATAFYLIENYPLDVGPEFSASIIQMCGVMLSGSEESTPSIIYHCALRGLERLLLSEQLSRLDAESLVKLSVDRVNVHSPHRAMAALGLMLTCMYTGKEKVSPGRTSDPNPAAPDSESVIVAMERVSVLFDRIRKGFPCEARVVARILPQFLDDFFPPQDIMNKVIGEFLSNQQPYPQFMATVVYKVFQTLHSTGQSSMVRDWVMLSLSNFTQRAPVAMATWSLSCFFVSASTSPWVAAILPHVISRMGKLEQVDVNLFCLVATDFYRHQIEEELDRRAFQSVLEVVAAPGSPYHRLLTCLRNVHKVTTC
Pf apPOL inh: Pf-apPOL inhibitors, biochemical, fluorescence; Plasmodium falciparum apicoplast DNA polymerase (apPOL); Recombinant Pf-apPOL, molecular beacon fluorescence, 1.5 h; inhibition, % at 10 µM; 210,000 tested, 0.25% active; AID 1794808, 2022
* marks the source's active call; other numbers are inactive results; i = inactive; x = no result shown. The list is not random: actives were taken first. Their share in the collection is about 3.6%. Rule as the data show it: active = inhibition above about 50%; inactive = the rest.

SMILES	mHTT CaM bind	Pf apPOL inh
C=CCC(CC=C)(NC(=O)c1ccccc1[N+](=O)[O-])c1ccccc1	10	-8
O=C(CCOc1ccc(F)cc1)N1CCSCC1	x	-11
Cc1cccc(C(=O)N2N=C(c3cccc(Br)c3)CC2(O)C(F)(F)F)c1 (stereo not drawn)	19	0
CCCCCCN1C[C@H](n2cc(COC(=O)c3ccccc3)nn2)[C@@H](O)C[C@@H]1c1ccc(OC)cc1	56*	-4
CC(C)CC1C(=O)N(Cc2cn(Cc3ccco3)nn2)CCS(=O)(=O)N1Cc1ccc(-c2cccc(CO)c2)cc1 (stereo not drawn)	59*	10
N#Cc1c(-c2ccc(Nc3ccccc3)cc2)nn(-c2ccccc2)c1N	53*	2
O=C(Nc1ccccc1)c1ccc(N2CCC(NCc3ccc(F)c(F)c3)C2)nc1 (stereo not drawn)	-2	-6
CC(C)CN1CCC(=O)N([C@H](COc2ccccc2)Cc2ccccc2)CC1	19	-6
O=C(CN1C(=O)/C(=C/c2ccc(C(F)(F)F)cc2)Sc2ccccc21)N1CCCC1	14	4
O=C(CCc1ccc2cc[nH]c2c1)NCc1ccc(F)cc1	13	-3
Cc1cccn2c(=O)c3cc(C(=O)NC(C)c4ccccc4)c(=N)n(C4CCCCC4)c3nc12 (stereo not drawn)	54*	0
Cc1ccc(-n2cc(C3CCN(C(=O)c4ccc(N(C)C)cc4)CC3)cn2)cc1	63*	-5
CCCN1CCn2cc(C(=O)NCc3ccc(C(C)C)cc3)nc2C1	12	9
CC(C)(C)NC(=O)C1CC2CCCCC2CN1C(=O)c1ccno1 (stereo not drawn)	x	-6
CCCCC(=O)N1CCc2nc3cc(-c4ccccc4Cl)[nH]n3c(=O)c2C1	-2	-2
COc1ccc(S(=O)(=O)N2CC3CN(C(=O)c4cc(C)oc4C)CC(C2)O3)cc1	20	-2
CCN(CC)CCC(c1ccc(N(C)C)cc1)c1c(OC)cc(OC)c2c(C)cc(=O)oc12 (stereo not drawn)	94*	-1
CCN1CCN(C/C=C/c2ccc(N(C)C)cc2)CC1	32	-2
COc1ccc(-c2nc3cccnc3n2C2CCN(C(=O)Nc3cccc(OC)c3)C2)cc1 (stereo not drawn)	46	-8
CCN(CC)CCCNC(=O)CSc1nc2nc(C)c(Cc3ccccc3Cl)c(C)n2n1	1	-3
COc1ccc(CN2CCc3nc(N4CCN(c5ccccc5)CC4)ncc3C2)cc1	33	0
CC(C)(C)n1nc2c(c1NC(=O)c1ccc([N+](=O)[O-])cc1)CSC2	66*	4
CC1=NN2C(C1)c1ccccc1OC21C(=O)Nc2ccccc21 (stereo not drawn)	80*	-13
Cc1nn(C2CCS(=O)(=O)C2)c(C)c1S(=O)(=O)Nc1ccc(F)c(Cl)c1 (stereo not drawn)	-8	1
O=[N+]([O-])c1cc(C=Nc2cc(-c3ccccc3)ccc2O)c(O)c([N+](=O)[O-])c1	51*	-1
SMILES	mHTT CaM bind	Pf apPOL inh
COc1nc(-n2nc(C)cc2C)nc(-n2nc(C)cc2C)n1	-8	64*
CCCN1CCCc2cc(CCNC(=O)C(=O)Nc3cccc(SC)c3)ccc21	65*	-2
Cn1c(=O)c([N+](=O)[O-])c(NCc2ccccc2)c2ccccc21	-1	1
Cc1nc(-c2cccc(NC(=O)C(c3ccccc3)n3cccc3)c2)cs1 (stereo not drawn)	67*	6
CCOc1cc(C2c3sc(=O)[nH]c3SC3C4CCC(C4)C23)ccc1O (stereo not drawn)	100*	-6
Cc1ccc(-c2nc3cc(N)ccc3o2)cc1C	24	-17
CN(CC(=O)N1N=C(c2ccccc2Cl)CC1c1ccc(F)cc1)C(=O)C1CC1 (stereo not drawn)	5	0
COc1cc(C2CC(=O)Oc3cc(O)ccc32)cc(OC)c1OC (stereo not drawn)	3	-5
O=C(Nc1ccc(Cl)cc1F)c1cc(S(=O)(=O)N2CCCc3ccccc32)ccc1F	-10	-4
Cc1cccc(CC(=O)N2CCc3c(c(C(=O)NCc4ccc(Cl)cc4)nn3C)C2)c1	59*	-12
CN(C)c1ccc(C(=O)Nc2ccc(O)c3c(=O)cc(-c4ccccc4Cl)oc23)cc1	54*	2
Cn1c2c(c(=O)[nH]c1=O)C(c1ccc(O)cc1)C1=C(N2)c2ccccc2C1=O (stereo not drawn)	19	9
COc1ccc(N2CCN3c4ccccc4CC(C(=O)N4CCOCC4)C3C2)cc1 (stereo not drawn)	56*	-2
O=C1C(=Cc2ccc3ccccc3n2)Oc2cc(O)ccc21	2	1
O=C(Nc1ccc(Nc2ccccc2)cc1)c1ccccc1I	70*	-8
COc1cc(/C=C(\C#N)c2nc(-c3ccccc3)cs2)ccc1O	97*	-3
COc1cccc(CNC(=O)N2CCC(c3cc(-c4cccc(C)c4)n[nH]3)CC2)c1	33	-5
COc1ccc(C2CC(=O)Nc3n[nH]c(C)c32)c(OC)c1 (stereo not drawn)	-1	-8
Cc1ccc(NC(=O)CSc2nc3c(c(=O)n2C)SC(C)C3)cc1Cl (stereo not drawn)	6	0
Cc1nnc(N2C(=O)C(=O)C(=C(O)c3ccc(OC(C)C)cc3)C2c2cccs2)s1 (stereo not drawn)	12	-2
CC(=O)c1cccc(NC(=O)CN2CCC(c3nc(-c4ccc(F)cc4)no3)CC2)c1	-3	-2
COc1nn(C)cc1C(=O)N(CC1CCCO1)c1nc2c(Cl)cccc2s1 (stereo not drawn)	-4	-1
O=C(O)c1cccc2c1NC(c1ccc([N+](=O)[O-])cc1)C1CC=CC21 (stereo not drawn)	66*	-5
Cc1ccccc1N1C(=O)CC(N2CCN(C(=O)OC(C)(C)C)CC2)C1=O (stereo not drawn)	-2	2
COc1cccc(C2C3=C(Nc4ncnn42)c2ccccc2OC3c2ccc(OC)c(OC)c2)c1 (stereo not drawn)	32	-5
SMILES	mHTT CaM bind	Pf apPOL inh
Cc1nc(-c2ccccc2)sc1C(=O)N1CCC(C(C)C(=O)NC2CCCC2)CC1 (stereo not drawn)	100*	-1
Cc1ccnc(Nc2nc(-c3c(C)nc4ccccn34)cs2)c1	62*	-7
COCC(C)NC(=O)c1cc(-c2ccc3c(c2)OCO3)on1 (stereo not drawn)	0	-5
CN(C)c1ccc(-c2noc(-c3ccc(Br)cc3)n2)cc1	79*	-1
CN1/C(=C\Sc2ccccc2[N+](=O)[O-])C(C)(C)c2ccccc21	76*	1
N#CCC[C@H]1CC[C@]2(CCCN(Cc3ccccc3)C2)O1	-5	-4
O=C(Nc1ccccc1)N1CCc2nc(-c3ccc(F)cc3)ncc2C1	0	-1
COc1ccc(NCCNC(=O)c2ccc(Cl)cc2)c([N+](=O)[O-])c1	15	0
Cc1nc(Nc2ccc(NC(=O)Nc3ccc4c(c3)OCCO4)cc2)cc(-n2ccnc2)n1	44	-4
COc1cccc(C2CC(c3cccc(Br)c3)Nc3ncnn32)c1OC (stereo not drawn)	68*	-2
COc1ccc(C(=O)N2CCN=C2N2CCN(c3cccc(Cl)c3)CC2)cc1	85*	0
CC(C)c1ccc(OCC(=O)O/N=C(\N)c2cccnc2)c(Br)c1	i	6
CCOc1ccccc1C1CC(c2ccc(OC)cc2)Nc2ncnn21 (stereo not drawn)	15	-5
CC(=NCC(C)C)c1c(C)[nH]n(-c2ccc(Br)cc2Br)c1=O	1	-64
COc1ccc(C(=O)N2CCC(O)(c3ccccc3)C(N(C)C)C2)cc1 (stereo not drawn)	2	-6
O=[N+]([O-])c1cccc2c1NC(c1ccc(Br)cc1)C1CC=CC21 (stereo not drawn)	82*	1
COc1ccccc1N1CCN(C(=O)CSc2ccc(Cl)cc2)CC1	8	-2
O=[N+]([O-])c1ccc(C=NNc2c(Cl)cc(Cl)cc2Cl)s1	x	-5
CC(C)(C)S(=O)(=O)C(C#N)=CNc1ncccn1	x	-1
